The values that follow come from PubChem BioAssay (NCATS).

Structures are written as SMILES. Results filed as inconclusive are left out. Entries that show only a call come without a potency. The source made the active and inactive calls. The call rests on the fitted dose curve; in most records, active means well fitted cell-killing curve with a large enough effect; inconclusive means small, poorly fitted or top-dose-only effect, or effect the other way; inactive means flat fitted curve, though single readings scatter.
Potency means the concentration at half of the fitted maximal effect.

In the experiment the test system is CAOV3. Description: Primary qHTS to identify gynecologic anti-cancer compounds using libraries of approved drugs and bioactive compounds (AID 1345084). Further: nearly all actives have a fitted effect of over 55% in size. The following applies: Gynecologic cancer cell panel viability, ATPlite luminescence, 48 h; series mostly up to 57.5 µM. The source says:
National Center for Advancing Translational Sciences [NCATS] Assay Overview: Chemotherapeutic drug responses vary from cancer to cancer and from patient to patient. These variations could be caused by a number of factors including patient genomic background, tumor mutations, tumor heterogeneity, and aspects of drug treatment. Chemotherapeutic drug resistance is also a common issue and can lead to ineffective treatment and patient death. Here we have profiled the cell killing effects of thousands of compounds to characterize the responses in three gynecological cancers, identify cancer-selective compounds, and understand the diversity of responses to these compounds from pan-cancer suppressors to single cell line selective compounds. In this assay, we screened a 7,914 compound drug library that included approved drug and bioactive compounds in six ovarian, three cervical, and […] placental cancer cell lines using the ATPlite assay for cell viability. […] The cervical cancer cell lines included HeLa, Ca Ski, and C-33 A. The placental cancer cell lines included JEG-3. HEK 293T cells were used as the control cell line to determine the selectivity index. ATPlite is a luminescence based assay reliant on the conversion of a luciferase substrate to light in the presence of ATP. As a cytotoxic compound will suppress growth and decrease the number of cells, the concentration of ATP will decrease, and less light signal will be detected in the well.
Assay Protocol Summary: 1,000 cells in 4 uL of media were dispensed into white, solid bottom 1536-well plates using a Multidrop Combi (Thermo Scientific). The Assay plates were incubated for 16 hours at 37 C with 5% CO2 in assay plates, followed by the addition of 23 nL of DMSO or drug dissolved in DMSO. Each compound was assayed in five concentrations (0.092, 0.46, 2.3, 11.5, and 57.5 uM), using the automated Wako 1536 Pin Tool workstation and incubated at 37 C with 5% CO2 48 hours. 4 uL of ATPlite, the ATP monitoring reagent, was then added to the each well of the assay plates using the Multidrop Combi reagent dispenser followed by incubation for 15 minutes at room temperature. The resulting luminescence was measured using the ViewLux plate reader.
(In general: qHTS replaces the single test concentration by a dilution series.)
On to `O=C(NS(=O)(=O)c1ccc(Br)s1)c1ccc(Cl)cc1Cl`, for which the Potency entry was “inactive”. Same read-out and setting: to `C=C1C(=O)O[C@@H]2C[C@H](C)[C@@H]3CC(=O)[C@H](O)[C@@]3(C)C[C@H]12` belongs “inactive”. Still for that read-out and setting: to `C=C[C@@]12COC(=O)C(=C)[C@@H]1[C@@H](O)[C@H](C(=C)C(=O)OC)[C@@H](O)C2` belongs “inactive”. On to `O=C1C[C@]23C=CCN4CCC5c6cc7c(cc6N1[C@@]5(CC2)C43)OCO7` (stereo not given in full), for which the Potency entry was “inactive”. For `CC(=O)O[C@@H]1[C@H](O[C@@H]2O[C@@H](CO)[C@H](O)[C@H]2O)[C@@H](O[C@@H]2O[C@@H](C)[C@H](O[C@@H]3OC[C@@H](O)[C@H](O)[C@H]3O)[C@@H](O)[C@H]2O)[C@H](OC(=O)[C@]23CCC(C)(C)C[C@H]2C2=CCC4[C@@]5(C)CC[C@H](O[C@@H]6O[C@H](C(=O)O)[C@@H](O)[C@H](O)[C@H]6O[C@@H]6O[C@H](CO)[C@H](O)[C@H](O)[C@H]6O)[C@@](C)(C=O)C5CC[C@@]4(C)[C@]2(C)C[C@H]3O)O[C@@H]1C` (stereo not given in full), the activity change, negative = cytotoxicity was -10.3% [at 6.55 µM] (inactive). Take `CCOc1ccc(S(=O)(=O)N2CCCCCC2)c2ccccc12`: the Potency entry is “inactive”.

Take `CC12CCC(OC3OC(CO)C(O)C(O)C3OC3OC(CO)C(O)C(O)C3O)CC1CCC1C2CCC2(C)/C(=C3/COC(=O)C3)CCC12O` (stereo not given): the Potency result is “inactive”. The same measure, in the same setting: to `NC(=O)N1CCC(CC(=O)N2CCC(C3c4ncc(Br)cc4CCc4cc(Cl)cc(Br)c43)CC2)CC1` (stereo not given) belongs “inactive”; to `COc1ccccc1C(=O)Nc1cccc(NC(=O)c2cccc(C)c2)c1`, “inactive”. The same measure, in the same setting: to `O=C(Nc1ccc2[nH]nc(-c3ccncc3)c2c1)[C@@H]1CCN(CC(=O)N2CCN(c3ccc(-c4ncccn4)cc3)CC2)C1` belongs “inactive”. Turning to `COc1cccc(N2CCN(C3=Nc4c(F)cccc4[C@H](CC(=O)O)N3c3cc(C(F)(F)F)ccc3OC)CC2)c1`, the Potency entry was “inactive”.

Turning to `CC(C)=C[C@@H]1[C@H](CO[C@@H]2O[C@H](CO)[C@@H](O)[C@H](O)[C@H]2O)C1(C)C`, the Potency entry was “inactive”. As to `C=C1C(=O)OC[C@@H]1C/C=C(\C)CC1CC(C)C(=O)O1` (stereo not given in full), the Potency result is “inactive”. On the same count and under the same terms, to `COc1cc(/C=C/C(=O)NCCn2c(C(F)(F)F)cc3ccccc32)cc(OC)c1OC` belongs “inactive”.

For `O=C(Nc1ccc(-c2ccnc(Nc3ccc(N4CCOCC4)cc3)n2)cc1)C1CCCN1` (stereo not given), the Potency result was “inactive”. On the same count and under the same terms, to `Cc1nc(N2CCN(C(=O)c3ccco3)CC2)c2c3c(sc2n1)CCCC3` belongs “inactive”. The same measure, in the same setting: to `C/C=C(/C)C(=O)O[C@H]1C=C(CO)C(=O)[C@H](OC(=O)/C(C)=C/CO)[C@H]1C(C)C` belongs 11.2 µM (active). Same read-out and setting: to `Cc1ccc(NC(=O)c2ccc(CN3CCNCC3)cc2)cc1Nc1nccc(-c2cccnc2)n1` belongs 22.4 µM (active); to `CC(=O)C=C=C1C(C)(C)CC(O)CC1(C)O[C@@H]1O[C@H](CO[C@H]2OC[C@](O)(CO)[C@H]2O)[C@@H](O)[C@H](O)[C@H]1O` (stereo not given in full), “inactive”; to `C=C1/C(=C/C=C2\CCC[C@]3(C)[C@@H]([C@H](C)/C=C/[C@@H](C)C(C)C)CC[C@@H]23)C[C@@H](O)C[C@@H]1O`, “inactive”.

Take `C=C(C(=O)OC[C@H]1O[C@@H](OC(=O)/C=C/c2ccccc2)[C@H](O)[C@@H](O)[C@@H]1O)C(O)CO` (stereo not given in full): the Potency entry was “inactive”. `C[C@@H]1O[C@@H](O[C@H]2CC[C@@]3(C)C(CC[C@]4(C)C3CC=C3[C@@H]5CC(C)(C)CC[C@]5(C(=O)O[C@@H]5O[C@H](CO)[C@@H](O)[C@H](O)[C@H]5O)CC[C@]34C)[C@]2(C)CO)[C@H](O)[C@H](O[C@@H]2O[C@H](CO)[C@@H](O)[C@H](O)[C@H]2O)[C@H]1O` (stereo not given in full): the activity change, negative = cytotoxicity was -0.291% [at 11.6 µM] (inactive). Consider `C=CC(=O)N1CCCN(c2cc(NCCC(=O)O)nc(-c3ccccn3)n2)CC1`, for which the Potency entry was “inactive”. The same measure, in the same setting: to `COc1ccc(-c2ccccc2)cc1NS(=O)(=O)c1cc(Cl)cc(Cl)c1O` belongs “inactive”; to `C[C@@H]1CC[C@@]23CC[C@]4(C)[C@@](C=CC5[C@@]6(C)CC[C@H](O)C(C)(C)C6CC[C@]54C)(OC2=O)C3[C@H]1C` (stereo not given in full), “inactive”; to `C[C@@H](NC(=O)[C@H](O)c1cc(F)cc(F)c1)C(=O)N[C@@H]1C(=O)N(C)c2ccccc2-c2ccccc21`, “inactive”. Turning to `COc1c(C(C)C)c(O)c(O)c2c1C(OC)[C@H]1OC(=O)[C@@]23CCCC(C)(C)[C@H]13` (stereo not given in full), the Potency result is “inactive”. On the same count and under the same terms, to `N#Cc1ccc(COc2ccc(-c3cccc4nc(NC(=O)C5CC5)nn34)cc2)cn1` belongs 22.4 µM (active). On the same count and under the same terms, to `O=c1[nH]c2ccccc2n1CCN1CCN(c2cccc(C(F)(F)F)c2)CC1` belongs “inactive”; to `C=C1C(=O)O[C@@H]2[C@H]3C(C)=CC(=O)C3=C(C)[C@@H](OC(=O)/C(C)=C\C)[C@H](O)[C@@H]12`, “inactive”; to `CC(C)C[C@@H](N)C(=O)N[C@H]1C(=O)N[C@@H](CC(N)=O)C(=O)N[C@H]2C(=O)N[C@H]3C(=O)N[C@H](C(=O)N[C@H](C(=O)O)c4cc(O)cc(O)c4-c4cc3ccc4O)[C@H](O)c3ccc(c(Cl)c3)Oc3cc2cc(c3O[C@@H]2O[C@H](CO)[C@@H](O)[C@H](O)[C@H]2O[C@H]2C[C@](C)(N)[C@H](O)[C@H](C)O2)Oc2ccc(cc2Cl)[C@H]1O`, “inactive”.

With `CC(=O)O[C@]1(C(C)=O)CC[C@H]2[C@@H]3CCC4=CC(=O)CCC4=C3[C@@H](c3ccc(N(C)C)cc3)C[C@@]21C`, the Potency entry was “inactive”. For `COc1c(C(O)CC(C)C)ccc2c1C(=O)OCc1cc(C)cc(O)c1O2` (stereo not given), the Potency entry is “inactive”. Same read-out and setting: to `CC(C)CCNC(=O)[C@H](CC(C)C)NC(=O)[C@H]1O[C@@H]1C(=O)O` belongs “inactive”. On the same count and under the same terms, to `CC1=CC2/C=C(\C)CCC(O)C/C=C/C(=O)OC23C(=O)NC(CC(C)C)C3C1C` (stereo not given) belongs “inactive”. As to `CC1(C)SCCN(S(=O)(=O)c2ccc(Oc3ccncc3)cc2)[C@H]1C(=O)NO`, the Potency result was “inactive”. On to `CNCCC(c1cccs1)c1ccc(O)c2ccccc12` (stereo not given), for which the Potency result was “inactive”. On the same count and under the same terms, to `CC(C)c1noc(C2CCN(c3ncnc(Nc4ccc(S(C)(=O)=O)cc4F)c3[N+](=O)[O-])CC2)n1` belongs “inactive”. Regarding `CO[C@H]1[C@@H](O)[C@H](O[C@H]2CC[C@@]3(C)C(CCC4C3CC[C@]35COC6(COC(=O)C6)C3CCC45O)C2)O[C@@H](C)[C@@H]1OC1OC(CO)C(OC2OC(CO)C(O)C(O)C2O)C(O)C1O` (stereo not given in full), the activity change, negative = cytotoxicity was -7.69% [at 11.6 µM] (inactive). As to `CN(C)C(CCOc1cccc2ccccc12)c1ccccc1` (stereo not given), the Potency result is “inactive”.
